Source: article PMC12864922, “TDP-43 directly inhibits mRNA accumulation in neurites through modulation of mRNA stability”
Over roughly 9,900 sequences, “r (bound/input frequency ratio)” has its median near 0.7; the highest 2% begin near 6.5. The list comes from a sample in which the highest values are over-represented; it also holds similar and randomly drawn sequences.

B1: ENSMUSG00000031028.174|Tub|17:22 (ssRNA)
RNA: GGGAGUUCUACAGUCCGACGAUCGCUUCGAUAUCCGCAUGCUAAGAGGUAGCGGACCUCACACACGUUCACCAACAGCAAUGCUGAUCCCUGAGUAUAGGGCACAUGUCUCUUGGUUACCUCACUGGUUAAUGGCAGAGUUGAGAACCUCAAAUUCUUUUGUUCCUACUGUUGCCCAGAAACUAGACUCUCUGACCUGCUAGGGUCUAUUCUGCAUGUCCUUUCUCUUCCCAGUUCCAGAGAUGAAACCCCUCCGAGUUAAUGUAUAAGGUUGGAAACCUUUCAGUAGGGAAUCAGGCAGUUCCUCUUGCGGUCGCACUAGUGUGGAAUUCUCGGGUGUCAAGG
B2: ENSMUSG00000029028.255|Lrrc47 (ssRNA)
RNA: GGGAGUUCUACAGUCCGACGAUCGCUUCGAUAUCCGCAUGCUAGCUCACAGGUCCCUUUGAGUGGCUGUGGCAAGUACUCACCUACUAAGUGUUUAGGGUGGAGCUAUCCUGUGCUCACCCUGUCUCCCCCCAGUUCCUGCUGUUCCCUCCAGCCCAGCCCAGCCCAGGUGUGAGAUUCAUUGAGAUUUUUGAAACUGUUUUUACAGAUUCAAGCAGAACGCCUCUUUGUUCUAAUAAAAACCCUUGGUAACGACAUCUCUGCAUCAGCAGCCUUAGCACAUGCGUCUCCCAGGACAGUGUUGCUCUUGCGGUCGCACUAGUGUGGAAUUCUCGGGUGUCAAGG
B3: ENSMUSG00000029636.271|Wasf3|45:50 (ssRNA)
RNA: GGGAGUUCUACAGUCCGACGAUCGCUUCGAUAUCCGCAUGCUAAGUGAAAGCCCAUGUGCAAGCCCCUCCCUACGCCCUGCUUUGGCCACACACUGAGUGCUCUGUGCUGCGCCAUGGCCAUCCUGGAGCCUGCGCACACGUGGCCGCUGCUGUGACUCGCUGUCCUUGGUAAUUGGUGAGAGGCUUUUUCUUUCUUUCUCAGUUCUGCUUUUCCACACUGAGACCCACCAUGUUGACAUCAUCCUCGCGACGUUGACAUUUGAGCCUUUUGUUCUGUCUCCCAUGUGCCCUGUAGAACCCAGCUCUUGCGGUCGCACUAGUGUGGAAUUCUCGGGUGUCAAGG
B4: ENSMUSG00000022095.273|Fam160b2 (ssRNA)
RNA: GGGAGUUCUACAGUCCGACGAUCGCUUCGAUAUCCGCAUGCUAAUGUGAGUGUGUGUGUGUGUGUGUGUGAGAGAGAGAGAGAGAGAGAGAGAGCUGUGAGUACACAUGGGUGCUGGUGUGGGACAGGAGCAGAUCUUGGUGGAGUGGGUCUACACUUGAGAUUUGUACUCGUUUGAGAGGCUGGGCAAUACUCAAUGCACUUUGGCAUUUGCAUGGUGUCUUCACAACAGCACAGCAAUAAACAUUGUGAUUGUGUGGACAUGCUGACUCUCCCCAGUCUGCUUUUCUUUUCCCCAAGCUUUCUCUUGCGGUCGCACUAGUGUGGAAUUCUCGGGUGUCAAGG
B5: ENSMUSG00000022095.271|Fam160b2|19:39;86:90;222:227 (ssRNA)
RNA: GGGAGUUCUACAGUCCGACGAUCGCUUCGAUAUCCGCAUGCUAAGCUAUGAAUGAAUGUGACACACACACACACACACACACAGAGAGAGAGAGAGAGAGAGAGAGCUGUGAGUACACAUGGGUGCUGCACACGGACAGGAGCAGAUCUUGGUGGAGUGGGUCUACACUUGAGAUUUGUACUCGUUUGAGAGGCUGGGCAAUACUCAAUGCACUUUGGCAUUUGCAUGGUGUCUUCACAACAGCACAGCAAUAAACAUUGUGAUACACACGACAUGCUGACUCUCCCCAGUCUGCUUUUCUUUCUCUUGCGGUCGCACUAGUGUGGAAUUCUCGGGUGUCAAGG
B6: ENSMUSG00000022095.268|Fam160b2|37:57;104:108;240:245 (ssRNA)
RNA: GGGAGUUCUACAGUCCGACGAUCGCUUCGAUAUCCGCAUGCUAAGAGAGAGAGAGAGAGCGAGCUAUGAAUGAAUGUGACACACACACACACACACACACAGAGAGAGAGAGAGAGAGAGAGAGCUGUGAGUACACAUGGGUGCUGCACACGGACAGGAGCAGAUCUUGGUGGAGUGGGUCUACACUUGAGAUUUGUACUCGUUUGAGAGGCUGGGCAAUACUCAAUGCACUUUGGCAUUUGCAUGGUGUCUUCACAACAGCACAGCAAUAAACAUUGUGAUACACACGACAUGCUGACUCUCCUCUUGCGGUCGCACUAGUGUGGAAUUCUCGGGUGUCAAGG
B7: ENSMUSG00000022095.268|Fam160b2 (ssRNA)
RNA: GGGAGUUCUACAGUCCGACGAUCGCUUCGAUAUCCGCAUGCUAAGAGAGAGAGAGAGAGCGAGCUAUGAAUGAAUGUGAGUGUGUGUGUGUGUGUGUGUGAGAGAGAGAGAGAGAGAGAGAGAGCUGUGAGUACACAUGGGUGCUGGUGUGGGACAGGAGCAGAUCUUGGUGGAGUGGGUCUACACUUGAGAUUUGUACUCGUUUGAGAGGCUGGGCAAUACUCAAUGCACUUUGGCAUUUGCAUGGUGUCUUCACAACAGCACAGCAAUAAACAUUGUGAUUGUGUGGACAUGCUGACUCUCCUCUUGCGGUCGCACUAGUGUGGAAUUCUCGGGUGUCAAGG
B8: ENSMUSG00000022095.266|Fam160b2|1:10;49:69;116:120;252:257 (ssRNA)
RNA: GGGAGUUCUACAGUCCGACGAUCGCUUCGAUAUCCGCAUGCUAACACACACACAGAGAGAGAGAGAGAGAGCGAGCUAUGAAUGAAUGUGACACACACACACACACACACACAGAGAGAGAGAGAGAGAGAGAGAGCUGUGAGUACACAUGGGUGCUGCACACGGACAGGAGCAGAUCUUGGUGGAGUGGGUCUACACUUGAGAUUUGUACUCGUUUGAGAGGCUGGGCAAUACUCAAUGCACUUUGGCAUUUGCAUGGUGUCUUCACAACAGCACAGCAAUAAACAUUGUGAUACACACGACCUCUUGCGGUCGCACUAGUGUGGAAUUCUCGGGUGUCAAGG
B9: ENSMUSG00000022095.269|Fam160b2|31:51;98:102;234:239 (ssRNA)
RNA: GGGAGUUCUACAGUCCGACGAUCGCUUCGAUAUCCGCAUGCUAAGAGAGAGAGCGAGCUAUGAAUGAAUGUGACACACACACACACACACACACAGAGAGAGAGAGAGAGAGAGAGAGCUGUGAGUACACAUGGGUGCUGCACACGGACAGGAGCAGAUCUUGGUGGAGUGGGUCUACACUUGAGAUUUGUACUCGUUUGAGAGGCUGGGCAAUACUCAAUGCACUUUGGCAUUUGCAUGGUGUCUUCACAACAGCACAGCAAUAAACAUUGUGAUACACACGACAUGCUGACUCUCCCCAGUCUCUUGCGGUCGCACUAGUGUGGAAUUCUCGGGUGUCAAGG
B10: ENSMUSG00000022095.270|Fam160b2 (ssRNA)
RNA: GGGAGUUCUACAGUCCGACGAUCGCUUCGAUAUCCGCAUGCUAAGAGCGAGCUAUGAAUGAAUGUGAGUGUGUGUGUGUGUGUGUGUGAGAGAGAGAGAGAGAGAGAGAGAGCUGUGAGUACACAUGGGUGCUGGUGUGGGACAGGAGCAGAUCUUGGUGGAGUGGGUCUACACUUGAGAUUUGUACUCGUUUGAGAGGCUGGGCAAUACUCAAUGCACUUUGGCAUUUGCAUGGUGUCUUCACAACAGCACAGCAAUAAACAUUGUGAUUGUGUGGACAUGCUGACUCUCCCCAGUCUGCUUCUCUUGCGGUCGCACUAGUGUGGAAUUCUCGGGUGUCAAGG
B11: ENSMUSG00000022095.272|Fam160b2|13:33;80:84;216:221 (ssRNA)
RNA: GGGAGUUCUACAGUCCGACGAUCGCUUCGAUAUCCGCAUGCUAGAAUGAAUGUGACACACACACACACACACACACAGAGAGAGAGAGAGAGAGAGAGAGCUGUGAGUACACAUGGGUGCUGCACACGGACAGGAGCAGAUCUUGGUGGAGUGGGUCUACACUUGAGAUUUGUACUCGUUUGAGAGGCUGGGCAAUACUCAAUGCACUUUGGCAUUUGCAUGGUGUCUUCACAACAGCACAGCAAUAAACAUUGUGAUACACACGACAUGCUGACUCUCCCCAGUCUGCUUUUCUUUUCCCCACUCUUGCGGUCGCACUAGUGUGGAAUUCUCGGGUGUCAAGG
B12: ENSMUSG00000022095.269|Fam160b2 (ssRNA)
RNA: GGGAGUUCUACAGUCCGACGAUCGCUUCGAUAUCCGCAUGCUAAGAGAGAGAGCGAGCUAUGAAUGAAUGUGAGUGUGUGUGUGUGUGUGUGUGAGAGAGAGAGAGAGAGAGAGAGAGCUGUGAGUACACAUGGGUGCUGGUGUGGGACAGGAGCAGAUCUUGGUGGAGUGGGUCUACACUUGAGAUUUGUACUCGUUUGAGAGGCUGGGCAAUACUCAAUGCACUUUGGCAUUUGCAUGGUGUCUUCACAACAGCACAGCAAUAAACAUUGUGAUUGUGUGGACAUGCUGACUCUCCCCAGUCUCUUGCGGUCGCACUAGUGUGGAAUUCUCGGGUGUCAAGG
B13: ENSMUSG00000022095.271|Fam160b2 (ssRNA)
RNA: GGGAGUUCUACAGUCCGACGAUCGCUUCGAUAUCCGCAUGCUAAGCUAUGAAUGAAUGUGAGUGUGUGUGUGUGUGUGUGUGAGAGAGAGAGAGAGAGAGAGAGAGCUGUGAGUACACAUGGGUGCUGGUGUGGGACAGGAGCAGAUCUUGGUGGAGUGGGUCUACACUUGAGAUUUGUACUCGUUUGAGAGGCUGGGCAAUACUCAAUGCACUUUGGCAUUUGCAUGGUGUCUUCACAACAGCACAGCAAUAAACAUUGUGAUUGUGUGGACAUGCUGACUCUCCCCAGUCUGCUUUUCUUUCUCUUGCGGUCGCACUAGUGUGGAAUUCUCGGGUGUCAAGG
B14: ENSMUSG00000022095.272|Fam160b2 (ssRNA)
RNA: GGGAGUUCUACAGUCCGACGAUCGCUUCGAUAUCCGCAUGCUAGAAUGAAUGUGAGUGUGUGUGUGUGUGUGUGUGAGAGAGAGAGAGAGAGAGAGAGAGCUGUGAGUACACAUGGGUGCUGGUGUGGGACAGGAGCAGAUCUUGGUGGAGUGGGUCUACACUUGAGAUUUGUACUCGUUUGAGAGGCUGGGCAAUACUCAAUGCACUUUGGCAUUUGCAUGGUGUCUUCACAACAGCACAGCAAUAAACAUUGUGAUUGUGUGGACAUGCUGACUCUCCCCAGUCUGCUUUUCUUUUCCCCACUCUUGCGGUCGCACUAGUGUGGAAUUCUCGGGUGUCAAGG
B15: ENSMUSG00000022095.270|Fam160b2|25:45;92:96;228:233 (ssRNA)
RNA: GGGAGUUCUACAGUCCGACGAUCGCUUCGAUAUCCGCAUGCUAAGAGCGAGCUAUGAAUGAAUGUGACACACACACACACACACACACAGAGAGAGAGAGAGAGAGAGAGAGCUGUGAGUACACAUGGGUGCUGCACACGGACAGGAGCAGAUCUUGGUGGAGUGGGUCUACACUUGAGAUUUGUACUCGUUUGAGAGGCUGGGCAAUACUCAAUGCACUUUGGCAUUUGCAUGGUGUCUUCACAACAGCACAGCAAUAAACAUUGUGAUACACACGACAUGCUGACUCUCCCCAGUCUGCUUCUCUUGCGGUCGCACUAGUGUGGAAUUCUCGGGUGUCAAGG

Molecular target: TDP-43 (Homo sapiens, UniProt Q13148 1-414)
Test: RNA Bind-n-Seq with designed 260-mer pool; 25 mM Tris-HCl, 150 mM KCl, 3 mM MgCl2, BSA (printed 500 mg/mL), 20 units/mL SUPERase IN; pH not stated; 500 nM RNA pool, 1 h, 4 C; TDP-43 5, 50, 500 nM; high values mean tight binding
Conditions: protein: recombinant; tags: SBP (GST cleaved off with PreScission; pGEX-GST-SBP)
In short: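 In 25 mM Tris-HCl, 150 mM KCl, 3 mM MgCl2, BSA and SUPERase IN, 500 nM of an in vitro-transcribed 260-nt 3′ UTR oligo pool was incubated for 1 h at 4 °C with SBP-tagged TDP-43 (5, 50 or 500 nM) captured on streptavidin beads. RNA remaining after washes was biotin-eluted, reverse transcribed, PCR-amplified and sequenced. Binding, R, is the bound-sample abundance of each oligo, normalized to mapped reads, divided by its abundance in input. Each duplicate used a separate, independent protein batch.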

Sequence of TDP-43 (Q13148 whole entry): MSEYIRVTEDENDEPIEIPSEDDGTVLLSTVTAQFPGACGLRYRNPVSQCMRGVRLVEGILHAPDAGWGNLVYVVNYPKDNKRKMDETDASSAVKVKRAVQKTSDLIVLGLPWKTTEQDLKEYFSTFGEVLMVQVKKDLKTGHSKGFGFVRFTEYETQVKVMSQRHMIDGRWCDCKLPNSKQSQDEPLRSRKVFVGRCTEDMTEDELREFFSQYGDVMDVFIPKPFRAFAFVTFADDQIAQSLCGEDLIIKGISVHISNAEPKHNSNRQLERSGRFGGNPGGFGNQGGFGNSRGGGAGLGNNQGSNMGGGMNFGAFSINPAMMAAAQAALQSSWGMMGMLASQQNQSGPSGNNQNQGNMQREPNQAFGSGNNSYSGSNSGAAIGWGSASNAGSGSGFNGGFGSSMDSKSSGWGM

First: B1
Second: B2
The binding signal of the first is lower: 0.553 R (bound/input frequency ratio) for the first, 0.69 R (bound/input frequency ratio) for the second.

First: B3
Second: B4
The binding signal of the first is lower: 0.821 R (bound/input frequency ratio) for the first, 5.83 R (bound/input frequency ratio) for the second.

First: B5
Second: B6
The binding signal of the first is lower: 4.21 R (bound/input frequency ratio) for the first, 6.08 R (bound/input frequency ratio) for the second.

Going from B7 to B8, the binding signal falls from 6.67 R (bound/input frequency ratio) to 4.83 R (bound/input frequency ratio).

First: B9
Second: B10
The binding signal of the first is lower: 4.63 R (bound/input frequency ratio) for the first, 7.19 R (bound/input frequency ratio) for the second.

First: B11
Second: B12
The binding signal of the first is lower: 4.46 R (bound/input frequency ratio) for the first, 7.25 R (bound/input frequency ratio) for the second.

Compared with B13, B14 is lower in binding signal: 7.64 R (bound/input frequency ratio) for the first, 5.79 R (bound/input frequency ratio) for the second.

In the case of B15, the binding signal is reported as 4.7 R (bound/input frequency ratio).
